# Laboratory results reported in PubChem BioAssay.
# Activity calls are given as the source filed them.
# Test system: not listed separately
# Assay: forskolin-driven CRE-LacZ activity in PC12 – cell-based, CRE-LacZ reporter, forskolin-stimulated, primary screen (AID 1146);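 note: PC12 cells with 6xCRE LacZ reporter stimulated by forskolin 10 µM; beta-galactosidase reporter signal reflecting CREB driven transcription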
# Conditions: luminescence, 4.5 h, higher = more signal, called active from +8 up or from −8 down
row,SMILES,z-score
1,COCCOC(=O)N1C(=O)[C@@]2(c3ccccc31)[C@H](C(=O)N1CCCCCCC1)[C@H]1C(=O)O[C@H](c3ccccc3)[C@H](c3ccccc3)N1[C@@H]2c1ccc(OCCO)cc1,-0.791 (inactive)
2,COc1ccc([Si](C)(C)[C@H]2[C@H](CCO)O[C@@]3(C(=O)N(Cc4ccccc4)c4ccc(N5CCCCC5=O)cc43)[C@@H]2C)cc1,-1.16 (inactive)
3,COCCCNC(=O)[C@@]1(Sc2ccc(C)cc2)CC(=O)N(Cc2ccccc2Cl)[C@@H]1c1ccc(CO)cc1,1.09 (inactive)
4,CO[C@H]1O[C@H](CO)[C@@H](OC(=O)Nc2ccccc2)[C@@H]2OC(=O)[C@@H](Cc3ccc4ccccc4c3)C/C=C/C[C@H](Cc3ccc4ccccc4c3)C(=O)O[C@@H]12,-0.757 (inactive)
5,[N-]=[N+]=Nc1ccccc1C[C@]1(C(=O)N2CCCCC2)COC(c2ccc(OCCCO)cc2)=N1,-0.57 (inactive)
6,C=C(C(=O)CC[C@H](OC(C)=O)c1ccccc1OCCO)C(C)C,-0.422 (inactive)
7,COCCOC(=O)N1C(=O)[C@@]2(c3cc(C#CCCO)ccc31)[C@H](c1ccc(OCCO)cc1)N1[C@H](c3ccccc3)[C@H](c3ccccc3)OC(=O)[C@H]1[C@@H]2C(N)=O,1.71 (inactive)
8,C=CCC(OC(C)=O)[C@@H]1[C@@H](N(Cc2ccc(-c3ccccc3)cc2)C(=O)Cc2ccc(F)cc2)c2cc(OCCCO)ccc2N1C(=O)c1ccc2ccccc2c1 (stereo partly specified),0.601 (inactive)
9,COC(=O)[C@@]1(Cc2ccccc2)[C@H]2c3cc(C(=O)N4CCCC4)n(Cc4ccc(O)c(OC)c4)c3C[C@H]2CN1C(=O)c1ccccc1,0.333 (inactive)
10,CCOC(=O)C1=CC[C@@H](c2ccc(C(F)(F)F)cc2)N(S(=O)(=O)c2ccc(C)cc2)[C@H]1c1ccccc1,-0.052 (inactive)
11,O=C(CS)NCCCCCNC(=O)[C@@H]1C[C@@H]2C(=O)NCC(=O)N2[C@@H]1c1cccc(OCCO)c1,0.0712 (inactive)
12,C=CCC(OC(C)=O)[C@@H]1[C@@H](N(Cc2ccc(-c3cccc(C(F)(F)F)c3)o2)C(=O)Cc2ccc(OC)cc2)c2cc(OCCCO)ccc2N1C(=O)c1ccc2ccccc2c1 (stereo partly specified),1.52 (inactive)
13,CC=CC(O)C1C=CC2C(=O)N(C)C(=O)C2N1N(c1ccccc1)c1ccccc1 (stereo unspecified),0.493 (inactive)
14,O=C1O[C@@H](c2ccccc2)[C@@H](c2ccccc2)N2[C@@H](c3ccc(OCCO)cc3)[C@]3(C(=O)Nc4ccc(C#CCCO)cc43)[C@@H](C(=O)NC[C@H](O)c3ccccc3)[C@H]12,0.119 (inactive)
15,CC[C@@H]1C=C(C(=O)O)[C@H](c2cccc3ccccc23)N1S(=O)(=O)c1ccc(C)cc1,0.754 (inactive)
16,C[N+](C)(C)CCCCCCNC(=O)[C@H]1C[C@H]2C(=O)N[C@@H](Cc3ccccc3)C(=O)N2[C@H]1c1cccc(OCCO)c1,-0.54 (inactive)
17,CCOC(=O)C[C@H]1[C@H](OC(=O)c2ccc(C(=O)c3ccccc3)cc2)[C@@H](NC(=O)Cc2ccc(OC)cc2)c2cc(OCCCO)ccc2N1C(=O)c1ccc2ccccc2n1,-0.668 (inactive)
18,CC(C)(C)OC(=O)CC[C@]1(C(=O)NCCN2CCOCC2)COC(c2ccc(OCCCO)cc2)=N1,-0.168 (inactive)
19,COc1ccc(C(=O)Nc2cccc(CN3C(=O)[C@]4(O[C@H](CCn5cc(CCO)nn5)[C@@H]([Si](C)(C)c5ccc(OC)cc5)[C@@H]4C)c4ccccc43)c2)cc1,-1.52 (inactive)
20,COc1ccc(CCNC(=O)[C@@]2(c3ccc([N+](=O)[O-])cc3)CC(=O)N(CC34CC5CC(CC(C5)C3)C4)[C@@H]2c2ccc(CO)cc2I)cc1,-0.107 (inactive)
21,COc1ccc([C@H]2OC[C@@H]3CCC(=O)N32)cc1,0.426 (inactive)
22,O=C1O[C@@H](c2ccccc2)[C@@H](c2ccccc2)N2[C@@H](c3ccccc3OCCO)[C@]3(C(=O)Nc4ccccc43)[C@@H](C(=O)O)[C@H]12,2.62 (inactive)
23,CCOc1cc(C(O)C2C=CC3C(=O)N(c4ccccc4)C(=O)C3N2Nc2ccc(C(C)C)cc2)ccc1O (stereo unspecified),0.193 (inactive)
24,O=C1OCC=C[C@H]2OC34C=CCN(Cn5nnc6ccccc65)C(=O)[C@H]3N(CCCCCO)C(=O)[C@@H]4[C@@H]12 (stereo partly specified),-0.29 (inactive)
25,COC(=O)C(CC#Cc1ccc2c(c1)[C@]1(C(=O)N2)[C@H](c2ccc(O)cc2)N2[C@H](c3ccccc3)[C@H](c3ccccc3)OC(=O)[C@H]2[C@@H]1C(=O)N1CCN(c2ncccn2)CC1)C(=O)OC,-0.0048 (inactive)
26,CC[C@@H]1C=C(C(=O)O)[C@H](c2ccc(C)cc2)N1S(=O)(=O)c1ccc(C)cc1,1.03 (inactive)

# Molecular target: Streptavidin (Streptomyces avidinii) (UniProt P22629)
# Sequence (P22629 whole entry, looked up): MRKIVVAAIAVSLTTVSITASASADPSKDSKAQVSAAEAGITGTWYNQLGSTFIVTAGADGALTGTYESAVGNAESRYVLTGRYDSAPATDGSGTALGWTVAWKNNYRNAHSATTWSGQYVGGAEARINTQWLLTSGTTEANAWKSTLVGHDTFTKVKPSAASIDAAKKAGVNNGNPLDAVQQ
# Assay: compounds binding control protein streptavidin – biophysical, small-molecule microarray, 635/667 nm fluorescence, artefact control for SMM compound annotation, primary screen (AID 1147);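 note: signal reflects streptavidin binding to arrayed compounds as a control protein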
# Conditions: higher = more signal
row,SMILES,composite z-score
1,COCCOC(=O)N1C(=O)[C@@]2(c3ccccc31)[C@H](c1ccc(OCCO)cc1)N1[C@H](c3ccccc3)[C@H](c3ccccc3)OC(=O)[C@H]1[C@@H]2C(=O)N1CCc2cc(OC)c(OC)cc2C1,0.743
2,O=C(CS)NCCCCCNC(=O)[C@H]1C[C@H]2C(=O)NCC(=O)N2[C@H]1c1cccc(OCCO)c1,-1.05
3,CCCC[C@@H]1C[C@H]1[C@@H](NC(=O)c1cccnc1)c1ccc(Cl)cc1,-1.44
4,CCCCCCCCCCC(O)C1C=CC2C(=O)NC(=O)C2N1Nc1ccc(Cl)cc1Cl (stereo unspecified),-0.261
5,O=C1O[C@H](c2ccccc2)[C@H](c2ccccc2)N2[C@H]1[C@@H](C(=O)N1CCN(c3ncccn3)CC1)[C@]1(C(=O)Nc3ccc(C#CC4=CCCCC4)cc31)[C@H]2c1ccccc1OCCO,0.895
6,CCCCC(O)C1C=CC2C(=O)N(C)C(=O)C2N1N1CCCCC1 (stereo unspecified),0.0223
7,O=C1OCCC=C[C@H]2OC34C=CCN(c5ccc(Cl)cc5)C(=O)[C@H]3N(CCCO)C(=O)[C@@H]4C12 (stereo partly specified),-0.414
8,CO[C@H]1O[C@H](CO)[C@@H](OC(=O)Nc2cccc(F)c2)[C@H](OC(=O)Nc2ccccc2)[C@H]1OC(=O)Nc1ccccc1,-0.0985
9,C#CCOc1ccc(C[C@@H](C(=O)OC)N(CC#C)[C@@H](/C=C/C2CC2)[C@H](O)Cc2ccccc2)cc1,-0.57
10,CCCCCCc1nc(-c2ccc(-c3ccc(Cl)c(Cl)c3)o2)c(C)c2c1[Si](C(C)C)(C(C)C)OC2,0.0199
11,COCCOC(=O)N1C(=O)[C@@]2(c3ccccc31)[C@H](C(=O)N1CCCCCCC1)[C@H]1C(=O)O[C@H](c3ccccc3)[C@H](c3ccccc3)N1[C@@H]2c1ccc(OCCO)cc1,4.29
12,COc1ccc([Si](C)(C)[C@H]2[C@H](CCO)O[C@@]3(C(=O)N(Cc4ccccc4)c4ccc(N5CCCCC5=O)cc43)[C@@H]2C)cc1,0.381
13,COCCCNC(=O)[C@@]1(Sc2ccc(C)cc2)CC(=O)N(Cc2ccccc2Cl)[C@@H]1c1ccc(CO)cc1,0.584
14,CO[C@H]1O[C@H](CO)[C@@H](OC(=O)Nc2ccccc2)[C@@H]2OC(=O)[C@@H](Cc3ccc4ccccc4c3)C/C=C/C[C@H](Cc3ccc4ccccc4c3)C(=O)O[C@@H]12,0.31
15,[N-]=[N+]=Nc1ccccc1C[C@]1(C(=O)N2CCCCC2)COC(c2ccc(OCCCO)cc2)=N1,1.22
16,C=C(C(=O)CC[C@H](OC(C)=O)c1ccccc1OCCO)C(C)C,-0.455
17,COCCOC(=O)N1C(=O)[C@@]2(c3cc(C#CCCO)ccc31)[C@H](c1ccc(OCCO)cc1)N1[C@H](c3ccccc3)[C@H](c3ccccc3)OC(=O)[C@H]1[C@@H]2C(N)=O,0.266
18,C=CCC(OC(C)=O)[C@@H]1[C@@H](N(Cc2ccc(-c3ccccc3)cc2)C(=O)Cc2ccc(F)cc2)c2cc(OCCCO)ccc2N1C(=O)c1ccc2ccccc2c1 (stereo partly specified),-0.0075
19,COC(=O)[C@@]1(Cc2ccccc2)[C@H]2c3cc(C(=O)N4CCCC4)n(Cc4ccc(O)c(OC)c4)c3C[C@H]2CN1C(=O)c1ccccc1,0.211
20,CCOC(=O)C1=CC[C@@H](c2ccc(C(F)(F)F)cc2)N(S(=O)(=O)c2ccc(C)cc2)[C@H]1c1ccccc1,1.5
21,O=C(CS)NCCCCCNC(=O)[C@@H]1C[C@@H]2C(=O)NCC(=O)N2[C@@H]1c1cccc(OCCO)c1,-0.774
22,C=CCC(OC(C)=O)[C@@H]1[C@@H](N(Cc2ccc(-c3cccc(C(F)(F)F)c3)o2)C(=O)Cc2ccc(OC)cc2)c2cc(OCCCO)ccc2N1C(=O)c1ccc2ccccc2c1 (stereo partly specified),-0.445
23,CC=CC(O)C1C=CC2C(=O)N(C)C(=O)C2N1N(c1ccccc1)c1ccccc1 (stereo unspecified),0.29
24,O=C1O[C@@H](c2ccccc2)[C@@H](c2ccccc2)N2[C@@H](c3ccc(OCCO)cc3)[C@]3(C(=O)Nc4ccc(C#CCCO)cc43)[C@@H](C(=O)NC[C@H](O)c3ccccc3)[C@H]12,0.477
25,CC[C@@H]1C=C(C(=O)O)[C@H](c2cccc3ccccc23)N1S(=O)(=O)c1ccc(C)cc1,0.985
26,C[N+](C)(C)CCCCCCNC(=O)[C@H]1C[C@H]2C(=O)N[C@@H](Cc3ccccc3)C(=O)N2[C@H]1c1cccc(OCCO)c1,-0.563
27,CCOC(=O)C[C@H]1[C@H](OC(=O)c2ccc(C(=O)c3ccccc3)cc2)[C@@H](NC(=O)Cc2ccc(OC)cc2)c2cc(OCCCO)ccc2N1C(=O)c1ccc2ccccc2n1,0.619
28,CC(C)(C)OC(=O)CC[C@]1(C(=O)NCCN2CCOCC2)COC(c2ccc(OCCCO)cc2)=N1,0.344
29,COc1ccc(C(=O)Nc2cccc(CN3C(=O)[C@]4(O[C@H](CCn5cc(CCO)nn5)[C@@H]([Si](C)(C)c5ccc(OC)cc5)[C@@H]4C)c4ccccc43)c2)cc1,0.38
30,COc1ccc(CCNC(=O)[C@@]2(c3ccc([N+](=O)[O-])cc3)CC(=O)N(CC34CC5CC(CC(C5)C3)C4)[C@@H]2c2ccc(CO)cc2I)cc1,-0.0522
